Test results taken from publication PMC5913336, “True equilibrium measurement of transcription factor-DNA binding affinities using automated polarization microscopy”.

target: D (Drosophila melanogaster, UniProt Q24533 127-229); test: FP; 33 mM phosphate pH 7.0, 90 mM NaCl, 0.01% Tween 20, 0.1 mM DTT, 0.5% agarose; room temperature; conditions: tags: N-GST (pGEX-6P-1, kept); dsDNA, one strand shown
Sequence (Q24533 127-229): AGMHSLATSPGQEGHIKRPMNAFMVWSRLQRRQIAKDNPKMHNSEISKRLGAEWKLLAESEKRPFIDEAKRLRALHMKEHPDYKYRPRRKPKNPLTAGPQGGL

Row | Sequence | binding signal | Kd
1 | GAACATTGTTCTTG | 10.5 Kd / Kd of best base at the position | –
2 | GACCATTGTTTTTG | 2.05 Kd / Kd of best base at the position | –
3 | GACCTTTGTTCTTG | 2.8 Kd / Kd of best base at the position | –
4 | GACCATGGTTCTTG | 39.1 Kd / Kd of best base at the position | –
5 | GACCAATGTTCTTG | 44.4 Kd / Kd of best base at the position | –
6 | GACCATTGTGCTTG | 11.9 Kd / Kd of best base at the position | –
7 | GACCATTGGTCTTG | 54.3 Kd / Kd of best base at the position | –
8 | GACCATTGTTGTTG | 3.32 Kd / Kd of best base at the position | –
9 | GACCATTGTTCTTA | 1.16 Kd / Kd of best base at the position | –
10 | GACCATTGATCTTG | 31.7 Kd / Kd of best base at the position | –
11 | GACCATTGTTCTGG | 1.95 Kd / Kd of best base at the position | –
12 | GACCATTGTTCTAG | 1.95 Kd / Kd of best base at the position | –
13 | GACCATTGTTCCTG | 3.75 Kd / Kd of best base at the position | –
14 | AACCATTGTTCTTG | 1.37 Kd / Kd of best base at the position | –
15 | GACAATTGTTCTTG | 10.4 Kd / Kd of best base at the position | –
16 | GACCATTCTTCTTG | 17.3 Kd / Kd of best base at the position | –
17 | GACCATTGTTCTTT | 1.16 Kd / Kd of best base at the position | –
18 | GAGCATTGTTCTTG | 2.52 Kd / Kd of best base at the position | –
19 | GACCATTGTCCTTG | 8.08 Kd / Kd of best base at the position | –

Row | Sequence | binding signal | Kd
20 | CACCATTGTTCTTG | 1.12 Kd / Kd of best base at the position | –
21 | GACCATTGTACTTG | 8.66 Kd / Kd of best base at the position | –
22 | GACCATTGCTCTTG | 46 Kd / Kd of best base at the position | –
23 | GTCCATTGTTCTTG | 1.08 Kd / Kd of best base at the position | –
24 | GACCATTGTTATTG | 3.41 Kd / Kd of best base at the position | –
25 | GACGATTGTTCTTG | 12.4 Kd / Kd of best base at the position | –
26 | GACCATTGTTCTCG | 1.79 Kd / Kd of best base at the position | –
27 | GGCCATTGTTCTTG | 1.18 Kd / Kd of best base at the position | –
28 | GACCATTGTTCATG | 2.96 Kd / Kd of best base at the position | –
29 | GACCATAGTTCTTG | 40.3 Kd / Kd of best base at the position | –
30 | GACTATTGTTCTTG | 2.24 Kd / Kd of best base at the position | –
31 | GACCCTTGTTCTTG | 32.5 Kd / Kd of best base at the position | –
32 | GCCCATTGTTCTTG | 1.11 Kd / Kd of best base at the position | –
33 | GACCGTTGTTCTTG | 26 Kd / Kd of best base at the position | –
34 | GACCATTGTTCTTG | – | ~2.3 nM
35 | TACCATTGTTCTTG | 1.36 Kd / Kd of best base at the position | –
36 | GACCATTTTTCTTG | 40.5 Kd / Kd of best base at the position | –
37 | GACCATTATTCTTG | 14.1 Kd / Kd of best base at the position | –

target: T1, Slp1-FL (Drosophila melanogaster, UniProt P32030); test: as above; conditions: tags: N-GST (pGEX-6P-1, kept); dsDNA, one strand shown
T1 sequence: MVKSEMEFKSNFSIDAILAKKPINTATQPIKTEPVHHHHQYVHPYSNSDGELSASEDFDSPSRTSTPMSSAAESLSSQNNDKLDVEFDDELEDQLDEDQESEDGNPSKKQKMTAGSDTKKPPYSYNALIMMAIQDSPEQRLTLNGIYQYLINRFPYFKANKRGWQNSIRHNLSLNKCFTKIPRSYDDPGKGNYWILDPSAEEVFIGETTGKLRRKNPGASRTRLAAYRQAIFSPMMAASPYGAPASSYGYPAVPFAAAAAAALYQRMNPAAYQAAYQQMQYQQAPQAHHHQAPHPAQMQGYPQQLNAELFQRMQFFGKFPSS

Row | Sequence | binding signal
38 | ACGTGTTTGCACTTA | 23.1 Kd / Kd of best base at the position
39 | ACGTGTTTACACATA | 9.38 Kd / Kd of best base at the position
40 | ACGTGTTGACACTTA | 5.44 Kd / Kd of best base at the position
